Sfp inh = blocks B. subtilis Sfp PPTase activity; Q9F4F7; Biochemical Sfp PPTase activity, qHTS; Potency, µM, for inactives: largest response in the series, negative = inhibition, actives largely listed as inhibitors; 3.5% of 310,000 active;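 note: the enzyme is Sfp with the accession as filed and its product quenches rhodamine fluorescence; 0% = enzyme reaction without inhibitor and -100% = no enzyme wells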
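Buffer: 50 mM Hepes-Na pH 7.6, 10 mM MgCl2, 0.01% Nonidet P-40, 0.01% BSA. Enzyme 15 nM, pre-exposed to compound 15 min; substrates then added and fluorescence change tracked over 30 min.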
G9a inh = G9a (human) methyltransferase inhibition | AID 504332 | Potency, µM (doses to about 102 µM), for the others: at the top dose activity, negative = inhibition, usual class: inhibitors | G9a H3K9 monomethylation, AlphaScreen, 2 h | 8.8% of 350,000 active | Q96KQ7; note: % is set by controls: 0 for no effect and ±100 for the full control effect; nearly all actives have a fitted effect of over 75% in size
Target sequence (Q96KQ7 913-1193 limits assumed): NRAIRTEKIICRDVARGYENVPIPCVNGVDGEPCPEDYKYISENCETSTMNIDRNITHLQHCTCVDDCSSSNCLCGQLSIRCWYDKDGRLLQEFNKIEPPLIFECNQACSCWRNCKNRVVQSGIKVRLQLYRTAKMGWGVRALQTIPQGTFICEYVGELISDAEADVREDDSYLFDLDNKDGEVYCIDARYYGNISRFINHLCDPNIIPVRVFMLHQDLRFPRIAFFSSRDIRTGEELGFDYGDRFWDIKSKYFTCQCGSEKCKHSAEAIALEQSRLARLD
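Enzyme 20 nM + cpd, 15 min RT; add b-H3K9 pep 500 nM / SAM 20 uM; 2 h RT; anti-H3K9me1 Ab 0.5 ug/mL + SA donor / anti-rabbit acceptor beads 20 ug/mL each, 10 min; AlphaScreen read.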
HP1b binding inh = HP1-beta chromodomain-methylated histone interaction inhibition | AlphaScreen HP1-beta / biotin-H3K9me3 peptide binding | AID 540317 | Potency, µM (titrated, usually from 114 µM), for the others: top-dose activity change, negative = inhibition, actives largely listed as inhibitors | P83916 | 0.56% of 390,000 active; note: nearly all actives have a fitted effect of over 70% in size
Target sequence (P83916 whole entry, looked up): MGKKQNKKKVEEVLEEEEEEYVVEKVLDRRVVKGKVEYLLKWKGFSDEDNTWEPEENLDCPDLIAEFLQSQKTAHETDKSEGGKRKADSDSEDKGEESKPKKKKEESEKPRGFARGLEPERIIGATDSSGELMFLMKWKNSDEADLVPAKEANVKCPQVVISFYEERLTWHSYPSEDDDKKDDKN
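HP1-beta protein (50 nM final) preincubated 30 min at room temperature with biotinylated H3(1-18)K9me3 peptide (50 nM) in PBS pH 7.4, 0.01% Tween-20, then compound added for 30 min. AlphaScreen streptavidin donor/nickel chelate acceptor beads (10 ug/mL final), 30 min dark, luminescence read.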
JMJD2A Tudor inh = blocks the human JMJD2A Tudor domain; Potency, µM (doses to about 114 µM), inactives show at the highest dose activity change, negative = inhibition, actives largely listed as inhibitors; 4.4% of 390,000 active; AlphaScreen JMJD2A-Tudor / H3K4me3 peptide binding; AID 504339; note: % is set by controls: 0 for no effect and ±100 for the full control effect; nearly all actives have a fitted effect of over 50% in size
BAZ2B inh = blocks human BAZ2B; Potency, µM (series often up to 114 µM), for the others: at the highest dose activity change, negative = inhibition, actives largely listed as inhibitors; 4.4% of 360,000 active; AID 504333; AlphaScreen BAZ2B-H3K14Ac peptide displacement; Q9UIF8; note: % is set by controls: 0 for no effect and ±100 for the full control effect; nearly all actives have a fitted effect of over 60% in size
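Compounds, titrated to a top concentration of 110 uM, were incubated 30 min at room temperature with preformed BAZ2B/acetyl-K14 H3 peptide complex (50 nM each). Proximity signal was measured by AlphaScreen after 20 min with beads.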
L3MBTL1 block = inhibitors of human L3MBTL1 | AID 485360 | Potency, µM (series often up to 57.1 µM), for inactives: top-dose activity, negative = inhibition, usual class: inhibitors | AlphaScreen L3MBTL1–H3K9me1 peptide binding | 0.66% of 230,000 active | Q9Y468; note: % is set by controls: 0 for no effect and ±100 for the full control effect; nearly all actives have a fitted effect of over 60% in size
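First, the protein-peptide complex forms for 30 min at room temperature (L3MBTL1 50 nM, biotinylated H3K9me1 peptide 75 nM). Next, compounds are pin-transferred and incubated 30 min. Finally, AlphaScreen beads are added and read after 30 min.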
* = called active by the depositor; ? = inconclusive; . = no result given; [ ] = dose if it differs, or a comment. Most compounds without a hit are left out; they make up all but 12% or so of the library. Calls come from the whole dose curve; as a rule, active = well fitted curve in the direction sought with a large enough effect; inconclusive = small, poorly fitted or top-dose-only effect, or another doubt; inactive = no such curve, though single readings can be large; an effect the other way counts as inactive or inconclusive. Potency is the fitted concentration of half-maximal effect.

SMILES	Sfp inh	G9a inh	HP1b binding inh	JMJD2A Tudor inh	BAZ2B inh	L3MBTL1 block
CN(C)c1ccc(NC(=O)CN2CCN(CC(=O)Nc3ccc(Br)cc3)CC2)cc1	.	8.9µM*	20%[57 µM]	-23%	-15%	.
N=c1c2c(-c3ccccc3)c(-c3ccccc3)n(Cc3ccco3)c2ncn1Cc1ccccc1	22µM*	-9%[12.7 µM]	14%	-18%	45µM*	.
O=S(=O)(c1ccccc1F)N1CCN(c2nc(-c3cccnc3)nc3ccccc23)CC1	.	14%[12.7 µM]	46%	-34%	-9%	-5%
O=C(N/N=C/c1ccccn1)c1cc(-c2ccccc2Cl)n[nH]1	7%	68%[59 µM]	30%	-34%	56µM*	.
CC(=O)c1sc(NC(=O)C2CCN(C(=O)c3ccc(F)cc3)CC2)nc1-c1ccccc1	.	45µM*	13%	-26%	-25%	-12%
CC(=O)Nc1cccc(-c2csc(Nc3ccc(C)cn3)n2)c1	-25%	?	-23%	?	?	-6%
COc1cccc(OC)c1C1=Nn2c(nnc2-c2ccccc2C)SC1	-7%	.	.	-30%	.	.
COc1cccc(CNC(=O)CSC2=Nc3ccccc3C3=NC(C(C)C)C(=O)N23)c1 (stereo not drawn)	.	-3%[59 µM]	-2%	-24%	-2%	.
CCN(CC)CCCNc1oc(-c2ccc(OC)cc2)nc1C#N	.	-3%[59 µM]	19%	-27%	-18%	.
O=C(COc1cccc(Br)c1)N/N=C1\CCSC1	11%	-21%	2%	71µM*	-17%	-1%
Cc1ccc(S(=O)(=O)CNC(=S)c2cccc(C)c2)cc1	3%	10µM*	?	-31%	-7%	.
CCCN1CCN(C(=O)c2ccc(-c3ccc([N+](=O)[O-])cc3)o2)CC1	.	?	-11%	-24%	0%	-8%
N/C(=N\OS(=O)(=O)c1ccc(Cl)cc1)c1ccccn1	-21%	2µM*	56%	25µM*	25µM*	.
O=C(O)C1(Nc2ccc([N+](=O)[O-])cc2[N+](=O)[O-])CCCC1	.	.	17%	-11%	.	.
O=S(=O)(c1ccc(NC(=S)NC2CCCC2)cc1)N1CCCC1	-8%	.	-7%	-33%	-17%	3%
CN1C(=O)/C(=C/c2ccc(O)c([N+](=O)[O-])c2)NC1=S	1%	40µM*	2%	-32%	?	-22%
Cc1cc(=O)c2c(o1)C(=O)c1occc1C2=O	.	.	-23%	45µM*	.	.
O=C(NN1C(=O)/C(=C/C=C/c2ccco2)SC1=S)c1ccncc1	7.9µM*	4µM*	13µM*	14µM*	5.6µM*	.
Cc1cccc(CNC(=O)C2CCN(S(=O)(=O)c3ccc4c(c3)CCCN4C(=O)C3CCC3)CC2)c1	.	6%[59 µM]	35%[57 µM]	-3%	-1%	.
O=C(O)c1cccc(NC(=S)NC(=O)c2ccc3ccccc3c2)c1	8%	56µM*	15%	-30%	-28%	.
CCc1ccc(-n2cc(-c3ccc([N+](=O)[O-])cc3)[nH]c2=S)cc1	-17%	?	9%	-24%	-36%	-7%
Brc1ccc(OCCCCCN2CCOCC2)cc1	-16%	3.2µM*	-25%	3.2µM*	35µM*	.
Cc1c(N2C(=O)/C(=C/c3ccccc3)SC2=S)c(=O)n(-c2ccccc2)n1C	-25%	21%[0.501 µM]	-6%	-22%	-37%	-7%
CC(C)(C)OC(=O)NCCCC1=CC2=CC(=O)C(C)(OC(=O)c3ccc(Cl)nc3)C(=O)C2=CO1 (stereo not drawn)	-2%	.	.	.	.	.
